Screening results (PubChem)
Compounds with a hit are over-represented: about 2.8% of the library has one in this group of screens.
HIV Env fusion = inhibitors of HIV Env-mediated cell fusion | AID 651610 | inhibition, % at 12.3 µM | 1.1% of 360,000 active | HeLa-JRFL Env/CEM21 cell fusion, luciferase;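 active = mean replicate inhibition score of at least 50 and every replicate individually at or above 50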
PAX8 reporter = inhibitors of PAX8 transcriptional activity in RMG-I cells; inhibition, % at 12.6 µM; 1.2% of 360,000 active; RMG-I TPO-luciferase reporter, SteadyGlo, 24 h;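 active = mean replicate inhibition at least 60% with every replicate also reaching 60%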;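 note: luciferase light reporting Pax8 driven TPO promoter activity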
N-glyco inh = N-linked glycosylation inhibition. D54 ERlucT glycosylation luciferase reporter, 24 h; percent of 100 nM tunicamycin response. reporter increase, % at 12.5 µM. 0.23% of 360,000 active. AID 588692;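 active = mean luciferase reporter signal, scaled so untreated is 0 and the glycosylation-blocking control 100, at or above a set limit in every replicate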;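 note: luciferase carries N-glycosylation sites so blocking glycosylation raises the light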
Shn3 3UTR inh = Schnurri-3 reporter inhibition in Clone20 osteoblasts; inhibition, % at 12.5 µM; 0.52% of 360,000 active; Clone20 osteoblast Shn3 3'UTR firefly luciferase, 24 h;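 active = mean inhibition of at least 75% with every replicate also reaching 75%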
LMP1 NFkB inh = inhibitors of Epstein-Barr LMP1-induced NF-kappaB reporter; 0.69% of 350,000 active; AID 504558; LMP1-induced NF-kappaB luciferase reporter cells, luminescence; inhibition, % at 12.5 µM; in the data active = inhibition above about 41%
NSD2 inh = blocks human histone methyltransferase NSD2; 0.54% of 310,000 active; O96028; NSD2 peptide methylation, AlphaScreen, 120 min; AID 743445; inhibition, % at 12.5 µM; in the data active = inhibition above about 50%
AlphaScreen art = interferes with AlphaScreen signal, flagging NSD2 false positives; 9.4% of 1,500 active; AC35, µM (highest dose often 10 µM); shares compounds with NSD2 inh; AlphaScreen artifact counterscreen, preloaded methylated H4 peptide; AID 1053174; call rule not given here
A number is an active result; n = inactive; x = not tested or not shown.

SMILES	HIV Env fusion	PAX8 reporter	N-glyco inh	Shn3 3UTR inh	LMP1 NFkB inh	NSD2 inh	AlphaScreen art
O=C(CSc1nnc(-c2cccs2)o1)c1cccs1	n	x	n	n	n	n	x
O=C(NCc1ccco1)c1scc2c1OCCO2	x	x	n	n	n	90	n
CCCNC(=O)C[C@H]1C[C@H]2c3cc(NC(=O)c4cccnc4)ccc3O[C@H]2[C@@H](CO)O1	n	n	x	x	x	x	x
CCc1nnc(NC(=O)c2ccc(COc3ccccc3)o2)s1	n	x	n	n	n	96	n
Cc1nc(C)c(C(=O)Nc2ncc([N+](=O)[O-])s2)o1	n	n	n	n	49	50	n
C[C@@H]1CN([C@H](C)CO)C(=O)Cc2cc(NC(=O)Cc3ccccc3)ccc2O[C@@H]1CN(C)S(=O)(=O)c1cccs1	n	n	x	x	x	x	x
Cc1ccc(S(=O)(=O)N2CCOCC2)cc1NC(=O)CSc1ccccn1	n	n	n	n	n	52.5	n
C[C@H]1CN([C@@H](C)CO)S(=O)(=O)c2ccc(-c3ccncc3)cc2O[C@@H]1CN(C)C(=O)CN(C)C	n	n	x	x	x	x	x
Cc1cccc(/C=N/NC(=O)C(C)Nc2cccc3ccccc23)n1 (stereo not drawn)	x	x	n	n	n	103	n
O=C(O)c1ccc2c(c1)C(=O)N(c1cccc(C(=O)/C=C/c3ccccc3)c1)C2=O	n	n	n	n	n	89	n
CN(C)c1ccc2cc(S(=O)(=O)O)cc(O)c2c1	n	n	n	n	n	62.9	0.971µM
O=c1[nH]c(CN2CCCCC2)ccc1O	n	n	n	n	n	64.8	n
CCc1ccc(N(CC(=O)NCc2ccc3c(c2)OCO3)C(=O)c2csnn2)cc1	n	n	n	n	n	60.4	n
CN(C)c1ccc(N=Nc2ccc(C(=O)O)cc2)cc1	n	n	n	n	n	n	x
O=C(O)c1cc(N/N=C/c2ccc3c(c2)OCO3)ccc1Cl	n	n	n	n	n	75.2	n
COC(=O)c1ccccc1NC1=C/C(=N\S(=O)(=O)c2ccc(C(=O)O)cc2)c2ccccc2C1=O	x	x	n	n	n	151.2	8.09µM
Cc1cccc(NC(=S)N2CCN(c3ccccc3F)CC2)c1C	n	n	n	n	n	57	n
O=C1C(=O)c2cccnc2-c2ncccc21	59.8	106.6	n	94.7	x	144.8	n
CC(Oc1ccc(Cl)cc1Cl)C(=O)NC(Cc1ccccc1)C(=O)O (stereo not drawn)	n	n	n	n	n	52.6	n
C[C@@H]1CN([C@H](C)CO)C(=O)c2cccc(NC(=O)c3cnccn3)c2O[C@H]1CN(C)C(=O)Nc1cccc2ccccc12	n	n	x	x	x	x	x
Cc1ccccc1-c1noc(C23CC4CC(CC(C4)C2)C3)n1	n	x	n	n	n	63	n
O=C(C1=C[C@H](c2ccc3c(c2)Cc2ccccc2-3)C[C@H](OCCCCO)O1)N1CCCCC1	n	n	x	x	x	x	x
C[C@H]1CCCCO[C@@H](CN(C)C(=O)Nc2ccc(C(F)(F)F)cc2)[C@@H](C)CN([C@@H](C)CO)C(=O)c2cc(NS(=O)(=O)c3ccc(Cl)cc3)ccc2O1	n	n	x	x	x	x	x
Cc1ccc(-n2[nH]c(=O)c3cccnc32)cc1	n	n	n	n	n	n	x
CCOC(=O)Cn1c(=O)c2c(nc3n2CCCCN3c2ccc(C)cc2)n(C)c1=O	n	n	n	n	n	n	x
SMILES	HIV Env fusion	PAX8 reporter	N-glyco inh	Shn3 3UTR inh	LMP1 NFkB inh	NSD2 inh	AlphaScreen art
O=C(Cc1ccccc1)N1CC(=O)N2[C@H](CO)[C@@H](c3ccc(-c4ccccc4)cc3)[C@@H]2C1	x	n	x	x	x	x	x
Cc1ccc(O)c(CNc2cccc3cccnc23)c1	n	n	n	n	n	117.7	n
C/C(=N\O)C(C)Oc1ccc(Cl)cc1 (stereo not drawn)	n	n	n	n	n	65.1	n
CC1CC(C)CN(C(=O)c2ccc3c(c2NCCO)C(=O)c2ccccc2C3=O)C1 (stereo not drawn)	n	x	n	n	n	81	8.1µM
CO[C@H]1CN(C)C(=O)c2ccc(NC(=O)C3CC3)cc2OC[C@@H](C)N(Cc2cccc(F)c2)C[C@H]1C	n	n	x	x	x	x	x
O=C(Nc1cc(F)ccc1F)N1CCN(c2ccnc3cc(Cl)ccc23)CC1	n	n	n	n	n	61	n
O=S(=O)(N[C@@H]1CC[C@H](CCn2cc(C3CC3)nn2)O[C@@H]1CO)c1ccc(Cl)cc1	n	n	x	x	x	x	x
C[C@@H]1CN([C@H](C)CO)C(=O)c2cc(C#C[C@@H](C)O)cnc2O[C@H]1CN(C)C(=O)c1ccccc1	n	x	x	x	x	x	x
N#Cc1c(NC(=O)c2ccccc2)sc2c1CCCCC2	x	x	n	n	n	x	x
C[C@H](CO)N1C[C@H](C)[C@H](CN(C)Cc2ccc(C(=O)O)cc2)OCCCC[C@H](C)Oc2ccc(NC(=O)Nc3ccc(F)cc3)cc2C1=O	n	n	x	x	x	x	x
O=C1Nc2c(Cl)cccc2C1=O	n	n	n	n	x	125.8	n
CCCC1Nc2ccc(C(=O)O)cc2C2C=CCC12 (stereo not drawn)	x	x	n	n	n	92.0	n
Cc1ccc(NC(=O)CN2C(=O)N/C(=C/c3cc(C)n(-c4cccc(C(=O)O)c4)c3C)C2=O)cc1	n	n	n	n	n	77	n
C[C@@H]1CCCCO[C@@H](CN(C)Cc2ccccc2)[C@@H](C)CN([C@H](C)CO)C(=O)c2cc(NC(=O)c3ccccc3)ccc2O1	n	n	x	x	x	x	x
COc1ccc(NC(=O)N(C)C[C@@H]2OCCCC[C@@H](C)Oc3ccc(NC(=O)NC4CCCCC4)cc3C(=O)N([C@H](C)CO)C[C@H]2C)cc1	n	n	x	x	x	x	x
C[C@@H]1CN([C@H](C)CO)C(=O)c2cccc(NS(=O)(=O)c3ccccc3)c2O[C@@H]1CN(C)S(=O)(=O)c1ccc(Cl)cc1	n	n	x	x	x	x	x
O=C(Nc1nc(-c2ccc3ccccc3c2)cs1)C1CCN(S(=O)(=O)c2cccs2)CC1	n	n	n	n	n	n	x
Cc1ccc(S(=O)(=O)N2CCN(c3ncccn3)CC2)cc1C	n	n	n	n	n	n	x
Cc1ccc(F)cc1NC(=O)N1CCN(c2ccnc3cc(Cl)ccc23)CC1	n	n	n	x	n	n	x
COc1ccc(-n2sc3c(c2=S)-c2cc(OC)ccc2NC3(C)C)cc1	x	x	n	n	n	n	x
CCNC(=S)NNC(=O)c1cc(-c2ccc(OC)cc2)nc2ccccc12	n	n	n	n	n	n	x
COc1cccc(-c2cnc3c(c2)C(=O)N([C@H](C)CO)C[C@H](C)[C@H](CN(C)C(=O)Nc2ccc4c(c2)OCO4)O3)c1	n	x	x	x	x	x	x
CCN(CC)CCCNc1cc(C)c(C#N)c2nc3ccccc3n12	n	n	42.8	n	n	121.8	n
O=C(O)c1ccc(S(=O)(=O)N(Cc2ccc(F)cc2)C2CCCCC2)cc1	n	n	n	n	n	n	x
C=CCNc1ncnc2c1ncn2C1OC(CO)C(O)C1O (stereo not drawn)	x	x	n	n	n	n	x
